According to ChEMBL document CHEMBL3988442, “University of Dundee, Small-Polar-MMV Screening Library” (2021):
Hit rate of the full screen: of about 69,000 compounds, about 1,000 (1.4%) showed an effect of 50% or more. The list comes from a sample in which strong results are over-represented; it also holds similar structures and randomly drawn compounds.

System: Leishmania donovani
Test: Leishmania intramacrophage assay
Assay type: functional, organism-based
Design: scale not given: in the data most compounds retested in dose-response had high values

## CC(C)N(C)Cc1cc(=O)n2c(n1)CN(S(=O)(=O)C1CC1)CCC2.O=C(O)C(F)(F)F
30.3 µM, […]
  Percent Effect: 28.49%

## CN1CCO[C@@H]2CN(C(=O)Cc3cccs3)CC[C@@H]2C1.O=C(O)C(F)(F)F
30.3 µM, […]
  Percent Effect: 32.46%

## CC(C)N1CCO[C@@H]2CN(C(=O)Cc3cccs3)CC[C@@H]2C1.O=C(O)C(F)(F)F
30.3 µM, […]
  Percent Effect: 50.53%

## CC(C)N1CCO[C@@H]2CN(C(=O)NCc3ccccc3)CC[C@@H]2C1.O=C(O)C(F)(F)F
30.3 µM, […]
  Percent Effect: 17.12%

## CCOC(=O)c1nnc2ccccc2c1N1CCN(CC)CC1
30.3 µM, […]
  Percent Effect: 18.05%

## COc1ccc(-n2ccnc2-c2cnc(N(C)C)nc2)cc1OC
30.3 µM, […]
  Percent Effect: 25.02%

## CCNC(=O)NC1CCN(c2ccc(S(=O)(=O)CC)cc2)CC1
30.3 µM, […]
  Percent Effect: 12.14%

## CCS(=O)(=O)c1ccc(N2CCC(NC(=O)CCC(C)C)CC2)cc1
30 µM, 30.03 µM
  Percent Effect: 63.78%

## CCS(=O)(=O)c1ccc(N2CCC(NC(=O)CC3CCCC3)CC2)cc1
30.3 µM, […]
  Percent Effect: 22.19%

## CCS(=O)(=O)c1ccc(N2CCC(NC(C)=O)CC2)cc1
30 µM, 30.03 µM
  Percent Effect: -2.976%

## CCS(=O)(=O)c1ccc(N2CCC(NC(=O)C(C)SC)CC2)cc1 (stereo not drawn)
30.3 µM, […]
  Percent Effect: 27.86%

## CCS(=O)(=O)c1ccc(N2CCC(N)CC2)cc1
30.3 µM, […]
  Percent Effect: 63.99%

## CC(=O)NCCNCc1cn(CCN2CCSCC2)nc1C
30.3 µM, […]
  Percent Effect: 28.55%

## CN1C[C@H]2CN(Cc3cccc(OC(F)(F)F)c3)CCN2C1=O
30.3 µM, […]
  Percent Effect: -1.989%

## O=C(Cc1cc2c(cc1Br)OCCO2)NC1CCS(=O)(=O)C1 (stereo not drawn)
30.3 µM, […]
  Percent Effect: 5.517%

## CC(=O)c1ccc(C(=O)N2C[C@@H]3CC[C@H](C2)N(Cc2ccccc2)C3)s1
30.3 µM, […]
  Percent Effect: 9.144%

## COc1cc(F)cc(CNC(=O)Nc2ccn(CC(F)F)n2)c1
30.3 µM, […]
  Percent Effect: 16%

## Cc1cc2c(c(-c3cnccn3)c1)OC(CN)C2 (stereo not drawn)
30.3 µM, […]
  Percent Effect: 26.74%

## NCC1Cc2cc(-c3cncc(C(=O)N4CCOCC4)n3)cc(Cl)c2O1 (stereo not drawn)
30.3 µM, […]
  Percent Effect: 7.347%

## Cc1cc2c(c(-c3cncc(C(=O)N4CCCC4)n3)c1)OC(CN)C2 (stereo not drawn)
30.3 µM, […]
  Percent Effect: 74.06%

## Cc1cc2c(c(-c3c[nH]c(C)n3)c1)OC(CN)C2 (stereo not drawn)
30.3 µM, […]
  Percent Effect: 38.87%

## NCC1Cc2cc(-c3cncc(C(=O)N4CCCCC4)n3)cc(F)c2O1 (stereo not drawn)
30.3 µM, […]
  Percent Effect: -28.1%

## NCC1Cc2cc(Cl)cc(-c3cncc(C(=O)N4CCCCC4)n3)c2O1 (stereo not drawn)
30.3 µM, […]
  Percent Effect: 74.83%

## CC(C)n1cc(N2CC(C(=O)N3CCN(C)CC3)CC2=O)cn1 (stereo not drawn)
30.3 µM, […]
  Percent Effect: 26.64%

## O=C(c1cncc(Br)c1)N1CCCc2ccc(F)cc21
30.3 µM, […]
  Percent Effect: 14.67%

## CCc1c(C)nn(CC(=O)NC(C(=O)O)c2c(C)n[nH]c2C)c1C (stereo not drawn)
30.3 µM, […]
  Percent Effect: 12.75%

## Cc1ccc(CN(C)Cc2cc(C3CC3)[nH]n2)c(O)n1
30.3 µM, […]
  Percent Effect: 5.894%

## Cc1nn(C)cc1S(=O)(=O)N[C@@H]1CC[C@@H](n2ccnc2C)[C@@H]1O
30.3 µM, […]
  Percent Effect: -29.93%

## CN1CCC/C1=N\S(=O)(=O)c1ccc(NC(=O)c2ccco2)cc1
30 µM
  Percent Effect: -21.5%

## CCNC(=O)[C@@H]1C[C@@H](NC(=O)c2cccnc2O)CN1Cc1ccsc1
30 µM, 30.03 µM
  Percent Effect: 19.61%

## CCNC(=O)[C@@H]1C[C@@H](NC(=O)c2cnc[nH]c2=O)CN1Cc1ccsc1
30.3 µM, […]
  Percent Effect: 54.56%

## CCNC(=O)[C@@H]1C[C@H](NC(=O)c2cncnc2C)CN1Cc1ccsc1
30.3 µM, […]
  Percent Effect: 37.2%

## CC(=O)Cn1ncc(N2CCOCC2)cc1=O
30.3 µM, […]
  Percent Effect: 4.61%

## CCOc1ccc(CN2CCCC(c3cc4ncccc4[nH]3)C2)cc1 (stereo not drawn)
30.3 µM, […]
  Percent Effect: 54.07%

## Fc1ccc(CN2CCCC(c3cc4ncccc4[nH]3)C2)cc1 (stereo not drawn)
30.3 µM, […]
  Percent Effect: -0.4017%

## CC(=O)Nc1ccc(CN2CCCC(c3cc4ncccc4[nH]3)C2)cc1 (stereo not drawn)
30.3 µM, […]
  Percent Effect: 40.95%

## O=C(CC1NC(N2CCc3ccccc32)=NC1=O)Nc1ccc(Cl)cc1 (stereo not drawn)
30.3 µM, […]
  Percent Effect: 9.68%

## Cc1nc(O)cc(CCNc2nccc(CCC(F)(F)F)n2)n1
30.3 µM, […]
  Percent Effect: 19.16%

## CC(Cn1ccnc1)NC(=O)N1CCN(Cc2ccncc2)CC1 (stereo not drawn)
30 µM
  Percent Effect: -0.977%

## CC(Cn1ccnc1)NC(=O)N1CCN(Cc2ccsc2)CC1 (stereo not drawn)
30 µM
  Percent Effect: 56.49%

## CC(Cn1cccn1)NC(=O)N1CCN(Cc2ccsc2)CC1 (stereo not drawn)
30.3 µM, […]
  Percent Effect: 0.9675%

## CN1C(=O)CC(C(=O)O)C12CCN(c1ccc3c(n1)CCCC3)CC2 (stereo not drawn)
30.3 µM, […]
  Percent Effect: 21.03%

## CCn1ncnc1C(C)NC(=O)C1CCN(C(C)C)CC1 (stereo not drawn)
30 µM, 30.03 µM
  Percent Effect: 5.618%

## CCn1ncnc1C(C)NC(=O)C1CCN(C2CCCCC2)CC1 (stereo not drawn)
30.3 µM, […]
  Percent Effect: 10.97%

## CCn1ncnc1C(C)NC(=O)C1CCN(C(=O)COC)CC1 (stereo not drawn)
30 µM, 30.03 µM
  Percent Effect: 54.19%

## CC(=O)NC(C)(C)C(=O)Nc1ncc(Cc2ccc(C)c(F)c2)s1
30 µM, 30.03 µM
  Percent Effect: 11.96%

## Cc1nn(C)c(C)c1-c1ccnc(N(C)Cc2noc(C(C)C)n2)n1
30.3 µM, […]
  Percent Effect: 46.51%

## Cc1nn(C)c(C)c1-c1ccnc(N(C)Cc2nc(C(C)C)no2)n1
30.3 µM, […]
  Percent Effect: 52.75%

## Cc1nn(C)cc1-c1ccnc(N(C)Cc2noc(C(C)C)n2)n1
30.3 µM, […]
  Percent Effect: 19.89%

## CCc1nc(CN(C)C2CCN(CCC(=O)N3CCCCC3)C2)no1 (stereo not drawn)
30.3 µM, […]
  Percent Effect: 22.94%

## Fc1cnc(N2CCn3cc(CNc4ccccn4)nc3C2)nc1.O=C(O)C(F)(F)F.O=C(O)C(F)(F)F
30 µM, 30.03 µM
  Percent Effect: -20.21%

## O=C(O)C(F)(F)F.O=C(c1ccc[nH]1)N1CCn2cc(CN3CCCC3)nc2C1
30 µM, 30.03 µM
  Percent Effect: -3.456%

## O=C(O)C(F)(F)F.O=C(c1ccc[nH]1)N1CCn2cc(Cn3cccn3)nc2C1
30.3 µM, […]
  Percent Effect: 51.47%

## O=C(Cc1ccc(F)cc1)N1CCn2cc(Cn3cccn3)nc2C1.O=C(O)C(F)(F)F
30 µM, 30.03 µM
  Percent Effect: -23.45%

## O=C(C1CCCO1)N1CCc2onc(-c3ccc(Cl)cc3)c2C1 (stereo not drawn)
30.3 µM, […]
  Percent Effect: -19.46%

## COc1cccc(C(O)CN2CCN(C(=O)CCC(C)C)CC2)c1 (stereo not drawn)
30.3 µM, […]
  Percent Effect: -26.89%

## CCc1cnc2c(c1Nc1cccc(OC)c1)c(=O)n(C)c(=O)n2C
30.3 µM, […]
  Percent Effect: 19.41%

## Cn1ccnc1SCCNC1CCN(c2nc3ccccc3s2)CC1
30.3 µM, […]
  Percent Effect: 43.39%

## O=C(CCS(=O)(=O)c1ccccc1)NC1CCOC2(CCOCC2)C1 (stereo not drawn)
30.3 µM, […]
  Percent Effect: -6.021%

## Cc1ccccc1CC1(CO)CCCN(c2ncnc3sccc23)C1 (stereo not drawn)
30.3 µM, […]
  Percent Effect: 67.14%

## CCn1c(N)nc2cc(C(=O)NCCc3ccncc3)cnc21
30.3 µM, […]
  Percent Effect: 62.87%

## COc1ccccc1C1(CNc2snc(Cl)c2C#N)CCOCC1
30.3 µM, […]
  Percent Effect: -16.98%

## O=C1CCN(C(=O)c2csc(-c3ccc(C(F)(F)F)cc3)n2)CCN1
30.3 µM, […]
  Percent Effect: -4.65%
